ELG1 DNA repair = qHTS screen for small molecules that inhibit ELG1-dependent DNA repair in human embryonic kidney (HEK293T) cells expressing luciferase-tagged ELG1; Potency, µM (highest dose often 46.1 µM), without a hit: top-dose activity change, negative = inhibition, hits mostly inhibitors; 330,000 compounds, 2.3% hits; AID 504467, 2011; HEK293T ELG1-luciferase reporter, luminescence, 16 h; DNA damage induced by 5-fluorouridine; also: % is scaled to controls: 0 for no effect and ±100 for the full control effect; nearly all actives have a fitted effect of over 55% in size
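HEK293T cells expressing luciferase-tagged ELG1 (2,000/well) received 5-Fluorouridine plus compound or DMSO for 16 hr at 37 °C. Luciferase was read by ONE-Glo luminescence after 30 min at room temperature.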
NPC1 prom act = qHTS Assay for NPC1 Promoter Activators; Huh7 NPC1 promoter luciferase reporter, 24 h; Potency, µM (top dose mostly 9.22 µM), without a hit: at the highest dose activation, actives largely listed as activators; 320,000 compounds, 2.4% hits; also: % of control where 0% means no effect; nearly all actives have a fitted effect of over 60% in size
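Stably transfected Huh7 (NPC1 promoter→luciferase), 1500 cells/well in Opti-MEM + 10% FBS, 2 h settle, then compound 24 h at 37 °C. Luminescence after 10 min with Amplite reagent.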
SMN2 splice enh = qHTS Assay for Enhancers of SMN2 Splice Variant Expression; HEK293 SMN2-luciferase splicing reporter, luminescence, 30-36 h; Potency, µM (top dose mostly 46.1 µM), for inactives: top-dose activity change, positive = activation, most hits filed as activators; 210,000 compounds, 2.8% hits; also: % of control where 0% means no effect; nearly all actives have a fitted effect of over 55% in size
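qHTS luciferase splicing reporter: luminescence rises when SMN2 exon 7 is included in transfected HEK293 cells. Compound exposure lasted 30-36 h at 37C, with 4.5 mM final sodium butyrate as control, followed by a ONE-Glo read.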
ELG1 genotoxic = qHTS screen for small molecules that induce genotoxicity in human embryonic kidney (HEK293T) cells expressing luciferase-tagged ELG1; AID 504466, 2011; Potency, µM (doses to about 46 µM), inactives show top-dose activity change, positive = activation, hits mostly activators; HEK293T ELG1-luciferase reporter, luminescence, 16 h; 330,000 compounds, 1.3% hits; also: % of control where 0% means no effect; nearly all actives have a fitted effect of over 60% in size
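Genotoxicity was scored as increased ELG1-luciferase reporter signal, measured by ONE-Glo luminescence (30 min, room temperature). Compound or vehicle exposure of the HEK293T reporter cells lasted 16 hr at 37°C.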
Rab9 prom act = qHTS Assay for Rab9 Promoter Activators; Potency, µM (highest dose often 9.22 µM), inactives show at the highest dose activation, negative = inhibition, usual class: activators; 320,000 compounds, 2.8% hits; AID 485297, 2010; Huh7 Rab9 promoter-luciferase reporter, luminescence, 24 h; also: % of control where 0% means no effect; nearly all actives have a fitted effect of over 60% in size
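Steps: seed 1500 Huh7 Rab9-luc cells per well, rest 2 h at 37 °C; add compound in DMSO; incubate 24 h; add luciferase reagent, 10 min ambient; read luminescence.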
FLuc counter = qHTS profiling assay for firefly luciferase inhibitor/activator using purifed enzyme and Km concentrations of substrates (counterscreen for miR-21 project); Luciferin 4-monooxygenase (Photinus pyralis), P08659; purified FLuc, Km substrates, luminescence inhibition; Potency, µM (highest dose often 57.5 µM), without a hit: at the highest dose activity change, negative = inhibition, actives largely listed as inhibitors; 360,000 compounds, 6.9% hits; AID 588342, 2011;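 also: plate controls were vehicle for no effect and reference inhibitor for full effect; nearly all actives have a fitted effect of over 55% in size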
Target sequence (P08659 whole entry, looked up): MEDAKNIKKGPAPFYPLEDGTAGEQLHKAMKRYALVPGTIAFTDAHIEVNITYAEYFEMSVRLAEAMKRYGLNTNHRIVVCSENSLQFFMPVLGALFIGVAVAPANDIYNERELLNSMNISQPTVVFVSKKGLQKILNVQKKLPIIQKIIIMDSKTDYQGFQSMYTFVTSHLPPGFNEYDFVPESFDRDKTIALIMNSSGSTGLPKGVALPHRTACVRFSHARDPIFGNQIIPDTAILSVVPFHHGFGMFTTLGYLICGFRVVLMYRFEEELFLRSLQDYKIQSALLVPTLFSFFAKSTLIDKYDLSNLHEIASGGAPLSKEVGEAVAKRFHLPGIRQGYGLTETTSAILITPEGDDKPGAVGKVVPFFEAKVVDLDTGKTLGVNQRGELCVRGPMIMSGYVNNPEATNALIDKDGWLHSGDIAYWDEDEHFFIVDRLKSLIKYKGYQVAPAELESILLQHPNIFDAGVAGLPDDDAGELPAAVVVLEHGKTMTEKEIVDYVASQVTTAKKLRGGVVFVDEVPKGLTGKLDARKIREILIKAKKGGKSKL
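Purified P. pyralis luciferase (10nM final) with 10uM D-luciferin and 10uM ATP (Km levels) in 50mM Tris acetate pH 7.5, 10mM Mg acetate, 0.01% Tween-20, 0.05% BSA; qHTS 6-point titration, ~60 µM downward; luminescence read.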
* hit, by the source's call. Hits are enriched below; roughly 9.2% of the tested compounds scored in any of these assays. Calls follow the shape of the dose curve; as a rule, active = well fitted curve in the direction sought with a large enough effect; inconclusive = small, poorly fitted or top-dose-only effect, or another doubt; inactive = no such curve, though single readings can be large; an effect the other way counts as inactive or inconclusive. Potency is read from the fitted curve at half-maximal effect.

How did O=C(O)c1ccc(N/N=C/c2c[nH]c3ccccc23)cc1 do in these assays?
ELG1 DNA repair: inconclusive; NPC1 prom act: -9%; ELG1 genotoxic: inconclusive; Rab9 prom act: -5%; FLuc counter: 0.43µM*

How did O=C(Nc1ncccn1)c1cc(-c2cccc(Br)c2)nc2ccccc12 do in these assays?
ELG1 DNA repair: inconclusive; NPC1 prom act: 0%; SMN2 splice enh: -15%; ELG1 genotoxic: -8%; Rab9 prom act: -4%; FLuc counter: 27µM*

How did CCOc1ccc2c(c1)c(=O)c(S(=O)(=O)c1ccccc1)cn2CC(=O)Nc1ccccc1OC do in these assays?
SMN2 splice enh: 0%; FLuc counter: 2%

Results for Cc1sc2nc(CN3CCCCC3)nc(Cl)c2c1C ?
ELG1 DNA repair: -2%; NPC1 prom act: -6%; SMN2 splice enh: -121%; ELG1 genotoxic: 3%; Rab9 prom act: 0%; FLuc counter: 1%

How did CN(Cc1ccccc1)S(=O)(=O)c1ccc2[nH]cc(C(=O)NCC3CCCO3)c(=O)c2c1 (centres undefined) do in these assays?
ELG1 DNA repair: inconclusive; NPC1 prom act: 3.2µM*; SMN2 splice enh: 12%; ELG1 genotoxic: inconclusive; Rab9 prom act: 2.8µM*; FLuc counter: 11µM*

How did Cc1ccc(NC(=O)c2cc3ccccc3o2)cc1S(=O)(=O)N(C)C do in these assays?
ELG1 DNA repair: inconclusive; NPC1 prom act: 3.2µM*; SMN2 splice enh: 13µM*; ELG1 genotoxic: 2.6µM*; Rab9 prom act: 2.5µM*; FLuc counter: 0.85µM*

How did N#CC(=C1CCCC1)c1nc(-c2cc3ccccc3oc2=O)cs1 do in these assays?
ELG1 DNA repair: inconclusive; NPC1 prom act: inconclusive; SMN2 splice enh: inconclusive; ELG1 genotoxic: inconclusive; Rab9 prom act: 3.2µM*; FLuc counter: 2.1µM*

What do the screens show for `O=C(Nc1ccccc1)OCCNC(=O)c1cccc(Cl)c1`?
ELG1 DNA repair: -6%; NPC1 prom act: 6%; SMN2 splice enh: -21%; ELG1 genotoxic: 15%; Rab9 prom act: -3%; FLuc counter: 21µM*

How did CC(NC(=O)c1ccc(F)cc1)c1nc2ccccc2[nH]1 (centres undefined) do in these assays?
SMN2 splice enh: -1%; FLuc counter: 1%

How did O=C(NCCCn1ccnc1)c1cc(-c2ccncc2)nc2ccccc12 do in these assays?
ELG1 DNA repair: -3%; NPC1 prom act: -18%; SMN2 splice enh: -1%; ELG1 genotoxic: 0%; Rab9 prom act: 1%; FLuc counter: 6%

How did COc1ccc(C(=O)Nc2nnc(C)s2)cc1 do in these assays?
SMN2 splice enh: 11µM*; FLuc counter: 13µM*

Results for Cc1ccc(CSc2nccc(-c3c(C)nc4ccccn34)n2)cc1 ?
ELG1 DNA repair: 15µM*; NPC1 prom act: -2%; ELG1 genotoxic: -17%; Rab9 prom act: -14%; FLuc counter: 0%

How did Cc1cc(NC(=O)c2noc3c2CCCCC3)nn1Cc1ccc(Cl)cc1 do in these assays?
ELG1 DNA repair: 1%; NPC1 prom act: -4%; SMN2 splice enh: -34%; ELG1 genotoxic: 0%; Rab9 prom act: -3%; FLuc counter: 13µM*

What do the screens show for `CN(C)c1oc(/C=C/c2ccccc2)nc1C#N`?
ELG1 DNA repair: inconclusive; NPC1 prom act: inconclusive; SMN2 splice enh: 13µM*; ELG1 genotoxic: inconclusive; Rab9 prom act: inconclusive; FLuc counter: 17µM*

Results for Cc1cccc(-n2nnc3c(=O)n(CC(=O)Nc4cc(C)on4)cnc32)c1 ?
ELG1 DNA repair: -16%; NPC1 prom act: -3%; SMN2 splice enh: 14%; ELG1 genotoxic: -2%; Rab9 prom act: 5%; FLuc counter: -3%

How did COc1c(C)cccc1C(=O)Nc1ccc(N2CCOCC2)c(Cl)c1 do in these assays?
ELG1 DNA repair: inconclusive; NPC1 prom act: 1.6µM*; SMN2 splice enh: 11µM*; ELG1 genotoxic: 8.2µM*; Rab9 prom act: 3.2µM*; FLuc counter: 6.7µM*

How did Cc1ccc(OC(=O)N2CCOCC2)cc1 do in these assays?
ELG1 DNA repair: inconclusive; NPC1 prom act: 16%; SMN2 splice enh: 3%; ELG1 genotoxic: inconclusive; Rab9 prom act: 19%; FLuc counter: inconclusive

Results for COc1ccc(C(=O)N2CCN(c3ccccc3OC)CC2)cc1 ?
ELG1 DNA repair: -2%; NPC1 prom act: -6%; SMN2 splice enh: 14%; ELG1 genotoxic: -3%; Rab9 prom act: 2%; FLuc counter: 5%

Results for Cc1ccc(NC(=O)/C(=C/c2cccs2)NC(=O)c2ccco2)c(C)c1 ?
ELG1 DNA repair: 5%; NPC1 prom act: 0%; SMN2 splice enh: 1%; ELG1 genotoxic: 1%; Rab9 prom act: 1%; FLuc counter: 4%

What do the screens show for `CCCNC(=O)C1CC(=O)N(c2ccc(OCc3ccc(Cl)cc3)cc2)C1` (centres undefined)?
ELG1 DNA repair: inconclusive; NPC1 prom act: 1.4µM*; ELG1 genotoxic: 1.8µM*; Rab9 prom act: 4µM*; FLuc counter: 2.1µM*

What do the screens show for `COc1ccc(CN(C(=O)CN2C(=O)c3ccccc3S2(=O)=O)C(C(=O)NCC2CCCO2)c2ccco2)cc1` (centres undefined)?
ELG1 DNA repair: 5%; NPC1 prom act: -1%; ELG1 genotoxic: 3%; Rab9 prom act: 0%; FLuc counter: -6%

What do the screens show for `COc1ccc(NC(=O)C(NS(=O)(=O)c2ccc3c(c2)CCCC(=O)N3)C(C)C)c(OC)c1` (centres undefined)?
FLuc counter: -5%

What do the screens show for `CC(C)CC(=O)Nc1nnc(-c2ccco2)s1`?
ELG1 DNA repair: inconclusive; NPC1 prom act: inconclusive; SMN2 splice enh: 26%; ELG1 genotoxic: 16µM*; Rab9 prom act: 2.5µM*; FLuc counter: inconclusive
